Reference: PubChem BioAssay (Tox21)
Results filed as inconclusive are left out. Calls of active or inactive are those of the source. Unless noted, calls follow the shape of the dose curve; as a rule, active = well fitted curve in the direction sought with a large enough effect in the repeat runs; inconclusive = weak or mixed curves; inactive = no such curve, though single readings can be large; an effect the other way counts as inactive or inconclusive. Non-standard residues stand in square brackets, D forms with d. Residues, ends and D or L forms follow the SMILES beside them. *: point of attachment. Sta = CC(C)C[C@H](N)[C@@H](O)CC(=O)O; Isovaleryl = CC(C)CC(=O)*

Key:
[1] = A CellTox Green Cytotoxicity Assay to monitor cytotoxicity in HepG2 cells - 24 hour (AID 1224878); also: nearly all actives have a fitted effect of over 45% in size
Summary of the method: (§1)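 Cells and non-lytic dye reagent are dispensed together (600 HepG2 cells/well) and incubated 5 h before DMSO compound transfer. Kinetic fluorescence is then recorded in the same wells during 40 h at 37 C.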

[2] = A CellTox Green Cytotoxicity Assay to monitor cytotoxicity in HepG2 cells - 40 hour (AID 1224879); also: nearly all actives have a fitted effect of over 40% in size
Summary of the method: as §1

[3] = qHTS RealTime-Glo MT Cell Viability Assay in HEK293 cells - 0 hour (AID 1224880); also: top concentration of the series differs between compounds; nearly all actives have a fitted effect of over 45% in size
Summary of the method: (§2)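 Real-time viability in HEK293: signal arises when living cells convert a prosubstrate for NanoLuc in the medium, so luminescence tracks viable cell number. Compound (23 nL, DMSO) added 5 h post-seeding; kinetic reads at 0–40 h, 37 C.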

[4] = A CellTox Green Cytotoxicity Assay to monitor cytotoxicity in HEK293 cells - 32 hour (AID 1224881); also: nearly all actives have a fitted effect of over 40% in size
Summary of the method: (§3)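 Cells (HEK293, 600/well) and dye reagent are dispensed together. After 5 h at 37 C, 23 nL compound is pinned in. Plates stay at 37 C for 40 h with fluorescence read at 0h, 8h, 16h, 24h, 32h and 40h.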

[5] = A CellTox Green Cytotoxicity Assay to monitor cytotoxicity in HepG2 cells - 0 hour (AID 1224882); also: nearly all actives have a fitted effect of over 35% in size
Summary of the method: as §1

[6] = A CellTox Green Cytotoxicity Assay to monitor cytotoxicity in HepG2 cells - 32 hour (AID 1224883); also: nearly all actives have a fitted effect of over 50% in size
Summary of the method: as §1

[7] = A CellTox Green Cytotoxicity Assay to monitor cytotoxicity in HEK293 cells - 8 hour (AID 1224884); also: nearly all actives have a fitted effect of over 35% in size
Summary of the method: as §3

[8] = qHTS RealTime-Glo MT Cell Viability Assay in HepG2 cells - 16 hour (AID 1224885); also: nearly all actives have a fitted effect of over 50% in size
Summary of the method: (§4)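 Viability was tracked continuously by NanoLuc luminescence from prosubstrate reduced by living HepG2 cells, at successive time points over 40 h of compound exposure. Cells with reagent were preincubated 5 h at 37 °C before compound addition.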

[9] = qHTS RealTime-Glo MT Cell Viability Assay in HEK293 cells - 24 hour (AID 1224886); also: top concentration of the series differs between compounds; nearly all actives have a fitted effect of over 50% in size
Summary of the method: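 Viability tracked continuously by luminescence as live cells reduce a prosubstrate for NanoLuc; HEK293 cells preincubated 5 h, compound-treated at 37 C, and read at 0, 8, 16, 24, 32 and 40 h.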

[10] = qHTS RealTime-Glo MT Cell Viability Assay in HEK293 cells - 8 hour (AID 1224887); also: top concentration of the series differs between compounds; nearly all actives have a fitted effect of over 50% in size
Summary of the method: as §2

[11] = A CellTox Green Cytotoxicity Assay to monitor cytotoxicity in HEK293 cells - 16 hour (AID 1224888); also: nearly all actives have a fitted effect of over 35% in size
Summary of the method: as §3

[12] = qHTS RealTime-Glo MT Cell Viability Assay in HepG2 cells - 0 hour (AID 1224889); also: nearly all actives have a fitted effect of over 50% in size
Summary of the method: as §4

[13] = qHTS assay to identify small molecule antagonists of the estrogen receptor alpha (ER-alpha) signaling pathway using the BG1 cell line in the presence of 0.1 nM 17-beta-estradiol - cell viability counter screen (AID 1259241); also: nearly all actives have a fitted effect of over 40% in size
Summary of the method: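 VM7Luc4E2 cells (endogenous full-length ER-alpha, 4xERE-luciferase), cultured 5 days in charcoal-stripped serum, exposed to compounds with 0.1 nM 17beta-estradiol (final) for 22 hr at 37C. Viability read in same wells as live-cell protease fluorescence after 30 min.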

[14] = qHTS assay to identify small molecule antagonists of the androgen receptor (AR) signaling pathway using the MDA cell line in the presence of 0.5 nM R1881 - cell viability counter screen (AID 1259242); also: nearly all actives have a fitted effect of over 45% in size
Summary of the method: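 Steps: plate MDA-kb2 cells, rest 5 hr at 37C without CO2; pin in compounds in DMSO; add R1881 to 0.5 nM final; incubate 16 hr; add CellTiter-Fluor, 30 min; read fluorescence.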

[15] = qHTS assay to identify small molecule phospholipidosis (PLD) inducers (AID 1259344; active = well fitted curve in the direction sought with a large enough effect; an effect the other way counts as inactive or inconclusive)
Summary of the method: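 Accumulated phospholipid, stained red by LipidTOX during 24 h compound treatment of HepG2 cells at 37 C, is quantified from images as pit number and intensity, normalised per cell using Hoechst-stained nuclei.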

[16] = qHTS assay to identify small molecule HDAC inhibitors (AID 1259364); also: potency is read from the fitted curve at half-maximal effect;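 also: wild-type HCT-116 cells with endogenous class I/II HDAC activity; nearly all actives have a fitted effect of over 45% in size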
Summary of the method: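 Cells (HCT-116, wild type) are seeded at 1,500 per well, incubated overnight, treated with compound in DMSO for 2 hr, then developed with HDAC-Glo I/II reagent for 30 min at room temperature.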

[17] = qHTS assay to identify small molecule HDAC inhibitors - cell viability counter screen (AID 1259365)
Summary of the method: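 Wild-type HCT-116 cells, 1,500/well, cultured overnight, then compound-treated 2 h at 37 C. Viability measured as ATP luminescence with CellTiter-Glo after 30 min at room temperature.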

[18] = A CellTox Green Cytotoxicity Assay to monitor cytotoxicity in HepG2 cells - 8 hour (AID 1224890); also: nearly all actives have a fitted effect of over 45% in size
Summary of the method: as §1

[19] = biological target: Androgen receptor (Homo sapiens) (UniProt P10275); experiment: qHTS assay to identify small molecule antagonists of the androgen receptor (AR) signaling pathway using the MDA cell line in the presence of 0.5 nM R1881 (AID 1259243); also: nearly all actives have a fitted effect of over 50% in size
Chain of Androgen receptor (Homo sapiens) (P10275 whole entry, looked up): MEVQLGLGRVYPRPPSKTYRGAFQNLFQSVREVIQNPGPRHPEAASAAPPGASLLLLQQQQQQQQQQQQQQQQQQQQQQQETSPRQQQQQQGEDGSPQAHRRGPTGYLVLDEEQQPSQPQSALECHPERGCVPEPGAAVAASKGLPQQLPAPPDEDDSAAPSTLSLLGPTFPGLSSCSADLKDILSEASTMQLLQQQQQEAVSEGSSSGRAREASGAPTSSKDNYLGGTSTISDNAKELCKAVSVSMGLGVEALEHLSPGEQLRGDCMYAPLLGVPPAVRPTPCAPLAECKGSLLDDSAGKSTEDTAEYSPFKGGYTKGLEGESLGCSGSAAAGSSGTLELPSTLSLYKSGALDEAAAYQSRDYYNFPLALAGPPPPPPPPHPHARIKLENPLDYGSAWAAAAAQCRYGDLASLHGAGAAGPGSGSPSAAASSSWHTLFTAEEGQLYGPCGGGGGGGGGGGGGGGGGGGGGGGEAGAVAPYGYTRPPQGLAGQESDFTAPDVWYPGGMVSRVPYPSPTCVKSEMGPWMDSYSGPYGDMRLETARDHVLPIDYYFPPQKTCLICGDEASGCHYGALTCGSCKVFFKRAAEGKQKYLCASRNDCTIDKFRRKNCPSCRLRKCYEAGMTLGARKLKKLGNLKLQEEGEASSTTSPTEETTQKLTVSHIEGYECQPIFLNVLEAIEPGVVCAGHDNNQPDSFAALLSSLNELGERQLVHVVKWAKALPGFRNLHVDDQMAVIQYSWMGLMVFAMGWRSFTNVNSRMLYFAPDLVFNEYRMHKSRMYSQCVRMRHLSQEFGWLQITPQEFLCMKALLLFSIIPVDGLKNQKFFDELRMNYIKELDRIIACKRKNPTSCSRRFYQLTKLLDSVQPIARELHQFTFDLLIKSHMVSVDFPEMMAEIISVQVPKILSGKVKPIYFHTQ
Summary of the method: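 Stably transfected MDA-kb2 cells express luciferase from an MMTV promoter bearing both AR and GR response elements. Compounds plus 0.5 nM R1881 (final) were incubated 16 hr at 37C without CO2, then luminescence measured.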

[20] = biological target: Estrogen receptor (Homo sapiens) (UniProt P03372); experiment: qHTS assay to identify small molecule antagonists of the estrogen receptor alpha (ER-alpha) signaling pathway using the BG1 cell line in the presence of 0.1 nM 17-beta-estradiol (AID 1259244); also: nearly all actives have a fitted effect of over 50% in size
Chain of Estrogen receptor (Homo sapiens) (P03372 whole entry, looked up): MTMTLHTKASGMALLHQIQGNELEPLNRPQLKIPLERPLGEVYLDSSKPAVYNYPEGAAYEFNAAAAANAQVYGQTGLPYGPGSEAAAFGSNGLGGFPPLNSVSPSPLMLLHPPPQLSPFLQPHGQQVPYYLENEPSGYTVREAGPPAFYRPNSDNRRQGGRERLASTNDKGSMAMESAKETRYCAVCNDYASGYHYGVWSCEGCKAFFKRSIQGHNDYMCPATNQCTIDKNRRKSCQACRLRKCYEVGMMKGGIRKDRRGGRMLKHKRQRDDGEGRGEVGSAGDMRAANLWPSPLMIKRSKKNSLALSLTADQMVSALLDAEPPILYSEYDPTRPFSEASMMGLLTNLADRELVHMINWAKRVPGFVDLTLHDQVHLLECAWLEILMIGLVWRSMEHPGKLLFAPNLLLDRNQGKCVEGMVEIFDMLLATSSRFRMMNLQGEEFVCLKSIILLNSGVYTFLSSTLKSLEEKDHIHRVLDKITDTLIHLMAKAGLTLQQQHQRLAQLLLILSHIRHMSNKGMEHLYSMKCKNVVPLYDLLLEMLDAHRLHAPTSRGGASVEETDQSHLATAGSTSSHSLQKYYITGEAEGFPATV
Summary of the method: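 Antagonist mode: compounds in DMSO are pinned onto VM7Luc4E2 reporter cells, 0.1 nM final 17beta-estradiol is added, and after 22 h at 37C luciferase luminescence is measured with ONE-Glo.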

Measured: Potency

CC(C)CC(=O)N[C@H](C(=O)N[C@H](C(=O)N[C@@H](CC(C)C)[C@@H](O)CC(=O)N[C@@H](C)C(=O)N[C@@H](CC(C)C)[C@@H](O)CC(=O)O)C(C)C)C(C)C (Isovaleryl-VV[Sta]A[Sta]-OH)
not listed: [18] | [19] | [20]
inactive: all other assays above

C=CCN1CCc2nc(N)sc2CC1
not listed: [11] | [20]
inactive: all other assays above

C[C@@H](CN1CC(=O)NC(=O)C1)N1CC(=O)NC(=O)C1
not listed: [12]
inactive: all other assays above

COc1cc2nc(N3CCN(C(=O)C4CCCO4)CC3)nc(N)c2cc1OC (configuration not stated)
active: [16] 3.35 µM
not listed: [13] | [18] | [19]
inactive: all other assays above

N=C(N)S(=O)O
not listed: [12] | [15] | [19] | [20]
inactive: all other assays above

NC(=O)CC[C@@H](N)C(=O)O
not listed: [12] | [19] | [20]
inactive: all other assays above

CC[C@@]1(c2ccccc2)NC(=O)N(C)C1=O
not listed: [12] | [19]
inactive: all other assays above

CCCC(=O)CC
not listed: [12] | [13] | [15] | [19]
inactive: all other assays above

NCC1CCC(C(=O)Oc2ccc(CCC(=O)O)cc2)CC1 (configuration not stated)
active: [16] 8.41 µM
not listed: [18] | [19] | [20]
inactive: all other assays above

COC(=O)c1ccccc1Cl
not listed: [12] | [15] | [18] | [19] | [20]
inactive: all other assays above

CN(C)c1ccncc1
not listed: [12] | [13] | [15] | [19]
inactive: all other assays above

CCCCCCCCCCCC(C)=O
not listed: [12] | [15] | [19]
inactive: all other assays above

O=C(O)Cc1ccccc1Oc1ccc(Cl)cc1Cl
not listed: [12] | [16] | [19]
inactive: all other assays above

CCCCCCCCCCCCCCCC/C=C/C1CC(=O)OC1=O (configuration not stated)
not listed: [12] | [13] | [15] | [18] | [19] | [20]
inactive: all other assays above

COCCCOc1cc(C[C@@H](C[C@H](N)[C@@H](O)C[C@H](C(=O)NCC(C)(C)C(N)=O)C(C)C)C(C)C)ccc1OC
not listed: [11] | [15] | [19]
inactive: all other assays above

C=CC(=O)OCC[N+](C)(C)C
not listed: [12] | [15] | [16] | [18] | [19]
inactive: all other assays above

C[C@H]1COc2c(C3(N)CC3)c(F)cc3c(=O)c(C(=O)O)cn1c23
not listed: [7] | [19] | [20]
inactive: all other assays above

C=CC(=O)CC
not listed: [7] | [15] | [19] | [20]
inactive: all other assays above

COc1ccccc1N1CCN(CC(O)COc2cc(OC)c(OC)c(OC)c2)CC1 (configuration not stated)
not listed: [11] | [13] | [15] | [16] | [19]
inactive: all other assays above

O=Cc1ccc(C(=O)O)cc1
not listed: [7] | [15] | [19] | [20]
inactive: all other assays above

Cc1ccc(S(=O)(=O)NC(=O)NN2CC3CCCC3C2)cc1 (configuration not stated)
not listed: [11] | [18] | [19]
inactive: all other assays above

CNCCc1ccccn1
not listed: [11] | [19] | [20]
inactive: all other assays above

Cc1cc(=O)oc2cc(O[C@@H]3SC[C@@H](O)[C@H](O)[C@H]3O)ccc12
not listed: [11] | [13] | [15]
inactive: all other assays above

COC(=O)c1c(C)cc(O)c(C)c1O
not listed: [9] | [11] | [15] | [19] | [20]
inactive: all other assays above

CCCCCC(CC)OC(=O)CCCOc1ccc(Cl)cc1Cl (configuration not stated)
not listed: [8] | [11] | [15] | [19] | [20]
inactive: all other assays above

O=C[C@@H](O)[C@H](O)[C@H](O)CO
not listed: [11] | [15] | [18] | [20]
inactive: all other assays above

CCCC[O][Al]([O]CCCC)[O]CCCC
not listed: [7] | [15] | [19] | [20]
inactive: all other assays above

COC(=O)c1ccc(C(=O)O)cc1
not listed: [11] | [15] | [16] | [19]
inactive: all other assays above

C[C@@H]1CCC[C@H](C)N1CCCC(O)(c1ccccc1)c1ccccn1 (some centres not stated)
not listed: [7] | [15] | [20]
inactive: all other assays above

CCCCCCCOC(C)=O
not listed: [7] | [15] | [19]
inactive: all other assays above

CC(C)c1cc(C(C)C)cc(C(C)C)c1
not listed: [11] | [15] | [16] | [19] | [20]
inactive: all other assays above

O=Cc1ccccc1S(=O)(=O)O
not listed: [7] | [15] | [19] | [20]
inactive: all other assays above

N=C(N)N
not listed: [7] | [19] | [20]
inactive: all other assays above

CNC(=O)c1c(I)c(NC(C)=O)c(I)c(C(=O)O)c1I
not listed: [7] | [15] | [19] | [20]
inactive: all other assays above
